# Measured values taken from PubChem BioAssay (NCATS).
# Values joined by “and” are separate entries in the source; they are usually repeats but may differ in a detail not shown here. Equal entries are not always repeated. Inconclusive results are not listed. Active and inactive are the calls of the source. Unless noted, no rule for the calls is given here.
# How the values were obtained:
# [1] = qHTS Assay for Identifying Gametocytocidal Compounds (AID 743244; active = well fitted curve in the direction sought with a large enough effect; an effect the other way counts as inactive or inconclusive;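 also: % is scaled to controls: 0 for no effect and ±100 for the full control effect; actives lower the fluorescent signal which means gametocytes are killed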); conditions: P. falciparum 3D7 stage III-V gametocytes, alamarBlue, 72 h; max response: stronger effect = lower value
# Summary of the method: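 In this qHTS viability screen, late-stage 3D7 gametocytes are incubated with compound for 72 h, then with alamarBlue for 24 h; reduced resorufin fluorescence marks killing.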
# [2] = qHTS profiling for inhibitors of Plasmodium falciparum (3D7) proliferation (AID 743322);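 also: infected erythrocytes exposed to compound for 72 h before lysis; 100% = DMSO vehicle wells and 0% = 0.29 µM artemisinin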; conditions: P. falciparum 3D7 proliferation; at 28.7 µM (top of the series) unless noted
# Summary of the method: (§1)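 Parasite DNA was quantified by SYBR Green I fluorescence (ex 485, em 535 nm) after overnight lysis in saponin/Triton buffer at room temperature. Cultures at 0.3% parasitemia and 2.5% hematocrit were first exposed to compound for 72 h at 37 C; signals were normalised to artemisinin (0.29 uM) and vehicle wells.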
# [3] = qHTS profiling for inhibitors of Plasmodium falciparum (DD2) proliferation (AID 743323); conditions: lower = more inhibition; at 28.7 µM (top of the series) unless noted
# Summary of the method: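 1536-well qHTS; infected RBCs 0.3% parasitemia/2.5% Hct final; cpd 72 h 37 C 5% CO2; lysis buffer + SYBR Green I, o/n RT dark; FI 485/535; norm. to 0.29 uM artemisinin and DMSO, plate-stack corrected.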
# [4] = qHTS profiling for inhibitors of Plasmodium falciparum (HB3) proliferation (AID 743324; active = well fitted curve in the direction sought with a large enough effect; an effect the other way counts as inactive or inconclusive;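 also: 100% = DMSO vehicle wells and 0% = artemisinin-treated control wells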); conditions: Plasmodium falciparum HB3 blood-stage proliferation; at 28.7 µM (top of the series) unless noted
# Summary of the method: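 SYBR Green fluorescence (485 ex/535 em) of lysed cultures, incubated overnight at room temperature in the dark, quantifies parasite DNA. Infected erythrocytes at 0.3% parasitemia and 2.5% hematocrit were exposed 72 h; values normalized to DMSO and 0.29 uM artemisinin controls.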
# [5] = qHTS profiling of the MIPE4 collection as inhibitors of Plasmodium falciparum (3D7) proliferation (AID 743344);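 also: scaled between DMSO vehicle wells and 0.29 µM artemisinin as full inhibition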; conditions: P. falciparum 3D7 in erythrocytes, SYBR Green DNA fluorescence, 72 h; at 28.5 µM (top of the series) unless noted
# Summary of the method: as §1
# [6] = qHTS profiling of the MIPE4 collection as inhibitors of Plasmodium falciparum (DD2) proliferation (AID 743345); conditions: P. falciparum Dd2 in erythrocytes, SYBR Green DNA, 72 h; at 28.5 µM (top of the series) unless noted
# Summary of the method: as §1
# [7] = qHTS profiling of the MIPE4 collection as inhibitors of Plasmodium falciparum (DD2) proliferation (Rep 2) (AID 743346); conditions: P. falciparum Dd2 in erythrocytes, SYBR Green DNA, 72 h; at 28.5 µM (top of the series) unless noted
# Summary of the method: as §1
# [8] = qHTS profiling of the MIPE4 collection as inhibitors of Plasmodium falciparum (HB3) proliferation (AID 743347);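 also: plate controls were DMSO vehicle wells for no effect and artemisinin wells for full effect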; conditions: P. falciparum HB3 in erythrocytes, SYBR Green DNA, 72 h; at 28.5 µM (top of the series) unless noted
# Summary of the method: as §1
Compound,max response [1],remaining parasite growth % (stronger effect = lower value) [2],"activity, percent of control [3]","remaining proliferation (% of control), lower = more inhibition [4]","parasite growth, % of DMSO control [5]","parasite growth remaining, % of DMSO control (lower = more inhibition) [6]","parasite growth, % of control (lower = inhibition) [7]","growth, % of control [8]"
CC(C)C[C@H](NC(=O)[C@@H](O)[C@H](N)Cc1ccccc1)C(=O)O,-20.9% (inactive) and 9.59% (inactive),2.82%,6.99%,5.96%,7.87%,10.1%,16%,6.17%
C[C@]12CC[C@H](O)CC1=CC[C@@H]1[C@H]2CC[C@]2(C)C(c3cccnc3)=CC[C@H]12,-8.9% (inactive),-0.476%,1.24%,24.9%,7.02% [at 9.64 µM],10% [at 9.64 µM],24.8% [at 9.64 µM],9.4% [at 9.64 µM]
COc1ccc(CCN2CCN(CCCc3ccccc3)CC2)cc1OC,-5.52% (inactive),9.47%,65.7%,–,28.6%,95.6%,30%,21.1%
C[C@H](NC(=O)Cc1cc(F)cc(F)c1)C(=O)N[C@@H]1C(=O)N(C)c2ccccc2-c2ccccc21,-14.2% (inactive),7.69%,7.48%,6.09%,10.3%,12.1%,12.3%,3.07%
CN(C)c1ccc(Nc2nc(N)n(C(=O)c3c(F)cccc3F)n2)cc1,-28% (inactive),4.41%,8.82%,–,10.5%,51.7%,13.6%,6.51%
Cc1cc2c(F)c(Oc3ncnn4cc(OC[C@@H](C)O)c(C)c34)ccc2[nH]1,-5% (inactive),101%,101%,–,46.6%,93.1%,54.4%,76.7%
COCCNCCCn1c(C(=O)CF)c(-c2ccc(C)cc2)c2c(N)ncnc21,-16.2% (inactive),72.8%,77.9%,35%,39%,85.3%,36.5%,32.4%
COc1cc(Nc2ncc3c(n2)-c2ccc(Cl)cc2C(c2c(F)cccc2OC)=NC3)ccc1C(=O)O,-8.12% (inactive),89.5%,78.1%,61.2%,24.7%,69.6%,39.4%,30.2%
O=S(=O)(N=Cc1c(O)ccc2ccccc12)c1cccs1,-5.04% (inactive),85.7%,92.2%,82.6%,75.2%,91.9%,63.3%,63.2%
O=C(c1cc(Cc2n[nH]c(=O)c3ccccc23)ccc1F)N1CCN(C(=O)C2CC2)CC1,10.8% (inactive),88.8% and 97.4%,97.9% and 99.7%,57.9% and 59.4%,23.5%,92.7%,44.7%,35.9%
